BoNT F protease: inhibitors of Botulinum neurotoxin F light chain protease; actives 0.22% (n = 360,000); Multiplex microsphere protease cleavage assay, flow cytometry; inhibition, % at 10 µM; AID 588497; in the data active = inhibition above about 35%, passing the limit was not always enough; inconclusive = no clear call, values can overlap the other calls; note: plate controls were buffer without enzyme for full effect and enzyme alone for no effect
Bead autofluor: compound fluorescence in toxin protease inhibitor counterscreen. compound autofluorescence counterscreen, microsphere flow cytometry; active compounds read high. fluorescence intensity (no concentration beside the values). actives 3.1% (n = 360,000); in the data active = fluorescence intensity above about 16000; inconclusive = no clear call, values can overlap the other calls
Anthrax LF inh2: anthrax lethal factor protease inhibition; P15917; multiplex microsphere protease cleavage assay, LF; inhibition, % at 10 µM; actives 0.12% (n = 360,000); AID 588501; note: plate controls were buffer without enzyme for full effect and enzyme alone for no effect
Target sequence (P15917 whole entry, looked up): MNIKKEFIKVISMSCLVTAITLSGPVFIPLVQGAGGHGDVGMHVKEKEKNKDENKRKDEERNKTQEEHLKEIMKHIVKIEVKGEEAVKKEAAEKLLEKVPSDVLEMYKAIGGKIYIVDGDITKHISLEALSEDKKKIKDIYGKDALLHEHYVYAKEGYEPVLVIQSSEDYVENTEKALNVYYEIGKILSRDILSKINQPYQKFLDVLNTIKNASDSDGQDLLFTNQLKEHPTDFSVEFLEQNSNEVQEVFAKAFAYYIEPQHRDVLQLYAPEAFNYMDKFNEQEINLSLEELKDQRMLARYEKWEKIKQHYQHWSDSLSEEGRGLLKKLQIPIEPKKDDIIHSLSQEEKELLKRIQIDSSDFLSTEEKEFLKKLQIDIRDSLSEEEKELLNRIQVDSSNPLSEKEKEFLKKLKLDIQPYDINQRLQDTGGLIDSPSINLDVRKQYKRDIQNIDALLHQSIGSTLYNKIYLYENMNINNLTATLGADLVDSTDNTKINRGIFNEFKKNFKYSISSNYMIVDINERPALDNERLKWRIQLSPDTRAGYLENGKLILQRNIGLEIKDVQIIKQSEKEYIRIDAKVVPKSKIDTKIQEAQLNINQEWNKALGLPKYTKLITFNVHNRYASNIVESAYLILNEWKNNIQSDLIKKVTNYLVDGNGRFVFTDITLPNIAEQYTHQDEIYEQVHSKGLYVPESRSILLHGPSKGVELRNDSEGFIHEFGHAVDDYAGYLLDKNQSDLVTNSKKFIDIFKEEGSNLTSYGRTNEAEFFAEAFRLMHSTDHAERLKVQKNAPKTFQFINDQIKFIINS
BJeLR viability: BJeLR cell viability loss; BJeLR (HRASV12) viability, CellTiter-Glo ATP luminescence, 48 h; inhibition, % (concentration not given with the values); actives 0.17% (n = 300,000); AID 1554; in the data active = inhibition above about 50%; inconclusive = no clear call, values can overlap the other calls
BoNT A protease: inhibitors of Botulinum neurotoxin A light chain protease | multiplex microsphere protease substrate cleavage, flow cytometry | inhibition, % at 10 µM | actives 0.17% (n = 360,000); note: plate controls were buffer without enzyme for full effect and enzyme alone for no effect
The depositor's hits bear a star. In the library only some 3.5% were active in any assay of this set; here they are far more common. Cut-off read from the data, not from the text of the source, unless noted: active = inhibition above about 30%; inconclusive = no clear call, values can overlap the other calls; inactive = below that.

What do the screens show for `Cc1ccccc1CSCCNS(C)(=O)=O`?
BoNT F protease: -2; Bead autofluor: 17003*; Anthrax LF inh2: -4; BJeLR viability: 6; BoNT A protease: -2

How did Cc1ccccc1S(=O)(=O)Cc1ccc(C(=O)NCCCN2CCN(C)CC2)o1 do in these assays?
BoNT F protease: -4; Bead autofluor: 22715*; Anthrax LF inh2: -5; BJeLR viability: 3; BoNT A protease: -2

Results for O=C(CCc1ccccc1)NCCCN1CCOCC1 ?
BoNT F protease: 8; Bead autofluor: 3514; Anthrax LF inh2: -1; BJeLR viability: -1; BoNT A protease: 1

How did CC(C)(C)NC(=O)c1ccc2c(c1)C(=O)N(C1CCCCC1)C2=O do in these assays?
BoNT F protease: -3; Bead autofluor: 16466*; Anthrax LF inh2: -6; BJeLR viability: 0; BoNT A protease: -2

Results for O=C(Cn1ccc(NC(=O)OCc2ccccc2)nc1=O)NCc1ccc2c(c1)OCO2 ?
BoNT F protease: 9; Bead autofluor: 3953; Anthrax LF inh2: -5; BoNT A protease: 0

Results for Cc1ccc(S(=O)(=O)C2(C(=O)N3CCN(C4CCCCC4)CC3)CC2)cc1 ?
BoNT F protease: 12; Bead autofluor: 9273; Anthrax LF inh2: -2; BJeLR viability: -2; BoNT A protease: 1

How did CC(=O)Nc1cccc(N2CCCC2=O)c1 do in these assays?
BoNT F protease: -8; Bead autofluor: 25393*; Anthrax LF inh2: 0; BJeLR viability: -1; BoNT A protease: -6

What do the screens show for `COc1ccc(Cl)cc1Cn1c(C)c(C(=O)NCc2cccc([N+](=O)[O-])c2)sc1=O`?
BoNT F protease: -12; Bead autofluor: 5850; Anthrax LF inh2: -4; BoNT A protease: -1

What do the screens show for `CCOCCCNC(=O)c1cn(CC)c2ccc(S(=O)(=O)N(C)C3CCCCC3)cc2c1=O`?
BoNT F protease: 1; Bead autofluor: 5717; Anthrax LF inh2: 0; BJeLR viability: 4; BoNT A protease: 0

Results for CCc1ccc([C@@H]2C[C@H]3[C@@H](CN2S(=O)(=O)c2ccc(C)cc2)C(=O)C[C@@H](c2cccc(Cl)c2)N3S(=O)(=O)c2ccc(C)cc2)cc1 ?
BoNT F protease: -2; Bead autofluor: 3723; Anthrax LF inh2: 0; BoNT A protease: 0

What do the screens show for `O=C(NCCc1ccccc1)c1nc2c(nnn2Cc2ccccc2Cl)c(=O)[nH]1`?
BoNT F protease: -4; Bead autofluor: 16657*; Anthrax LF inh2: -5; BJeLR viability: 7; BoNT A protease: -2

How did CCCC(=O)NC(c1ccc(OC)c(OC)c1)c1c(O)ccc2ccccc12 (stereo not drawn) do in these assays?
BoNT F protease: -2; Bead autofluor: 23446*; Anthrax LF inh2: 1; BJeLR viability: -2; BoNT A protease: inconclusive

Results for COc1ccccc1C1/C(=C(/O)c2ccc(Cl)cc2)C(=O)C(=O)N1CCN1CCOCC1 (stereo not drawn) ?
BoNT F protease: 7; Bead autofluor: 3541; Anthrax LF inh2: -2; BJeLR viability: 1; BoNT A protease: 0

Results for CC1CCN(S(=O)(=O)c2ccc(S(=O)(=O)NCC3COCCO3)cc2)CC1 (stereo not drawn) ?
BoNT F protease: -1; Bead autofluor: 23033*; Anthrax LF inh2: 1; BJeLR viability: 8; BoNT A protease: -2

How did O=C(c1cnn2c(C(F)F)cc(-c3ccccc3)nc12)N1CCSCC1 do in these assays?
BoNT F protease: -7; Bead autofluor: inconclusive; Anthrax LF inh2: -21; BJeLR viability: 8; BoNT A protease: 0

How did Cc1ccc(S(=O)(=O)N2CCCC(C(=O)NCc3ccco3)C2)cc1Cl (stereo not drawn) do in these assays?
BoNT F protease: 13; Bead autofluor: 19976*; Anthrax LF inh2: 0; BJeLR viability: -7; BoNT A protease: 11

How did CCc1ccc2nc3sc(C(=O)N4CCc5ccccc54)c(N)c3cc2c1 do in these assays?
BJeLR viability: 0

Results for CC(C)(C)C(=O)OCc1cn(-c2ccc(Cl)cc2)nn1 ?
BoNT F protease: 0; Bead autofluor: 19456*; Anthrax LF inh2: -5; BJeLR viability: 4; BoNT A protease: inconclusive

Results for CCn1ncc(C2=NOC(C(=O)Nc3cccnc3)C2)c1C (stereo not drawn) ?
BoNT F protease: 4; Bead autofluor: 22133*; Anthrax LF inh2: -8; BJeLR viability: 0; BoNT A protease: 3

Results for CCOC(=O)c1ccc(NC(=O)[C@@H]2CCC(=O)N2C2OC(=O)c3c2ccc(OC)c3OC)cc1 (stereo partly drawn) ?
BoNT F protease: 4; Bead autofluor: 3790; Anthrax LF inh2: -4; BoNT A protease: 0

Results for Cc1cnn(C(=O)c2oc3ccccc3c2C)c1 ?
BoNT F protease: 7; Bead autofluor: 22067*; Anthrax LF inh2: 2; BJeLR viability: -5; BoNT A protease: 3

Results for COc1ccccc1-c1nnc(SCC(=O)Nc2ccc(Cl)cc2Cl)o1 ?
BoNT F protease: -1; Bead autofluor: 9273; Anthrax LF inh2: -13; BJeLR viability: -6; BoNT A protease: 0

How did CCc1ccc(NC2=NC(C(=O)NC3CCCCC3)CC(=O)N2)cc1 (stereo not drawn) do in these assays?
BoNT F protease: 6; Bead autofluor: 20212*; Anthrax LF inh2: -8; BJeLR viability: 4; BoNT A protease: inconclusive

What do the screens show for `CCn1cc(C(=O)OCC(=O)Nc2c(C)n(C)n(-c3ccccc3)c2=O)c(=O)c2ccc(C)nc21`?
BoNT F protease: 2; Bead autofluor: 23317*; Anthrax LF inh2: -1; BJeLR viability: 2; BoNT A protease: 0

What do the screens show for `CCCn1c(COc2ccccc2)nc2ccccc21`?
BoNT F protease: 42*; Bead autofluor: 3009; Anthrax LF inh2: -2; BJeLR viability: -4; BoNT A protease: 6

What do the screens show for `COc1ccc(CNc2ccc(C)c(C)c2)c(OC)c1OC`?
BoNT F protease: -8; Bead autofluor: 3113; Anthrax LF inh2: -3; BJeLR viability: 6; BoNT A protease: -1

How did O=c1[nH]c2ccccc2nc1NCCN1CCOCC1 do in these assays?
BoNT F protease: -4; Bead autofluor: 2704; Anthrax LF inh2: -4; BJeLR viability: 7; BoNT A protease: 0

Results for O=C(CSc1ccccc1)NC1CCCCCC1 ?
BoNT F protease: -23; Bead autofluor: 6131; Anthrax LF inh2: -4; BJeLR viability: -6; BoNT A protease: -5

What do the screens show for `COc1ccc(C2=NN(C(=O)CN3CCCCC3)C(c3ccc(OC)cc3)C2)cc1` (stereo not drawn)?
BoNT F protease: inconclusive; Bead autofluor: 4424; Anthrax LF inh2: -2; BJeLR viability: 16; BoNT A protease: inconclusive

Results for CCOc1ccc2oc(C(=O)N3CCN(c4ccccn4)CC3)c(C)c2c1 ?
BoNT F protease: 13; Bead autofluor: 5614; Anthrax LF inh2: -2; BJeLR viability: -2; BoNT A protease: 1

Results for C=CCn1c(O)c(C(CC)=NCCCO)c(=O)[nH]c1=O ?
BoNT F protease: -3; Bead autofluor: 3273; Anthrax LF inh2: 2; BJeLR viability: -11; BoNT A protease: -1

Results for Fc1ccccc1CSc1ncnc2c1oc1ccccc12 ?
BoNT F protease: 8; Bead autofluor: 19470*; Anthrax LF inh2: -1; BJeLR viability: 1; BoNT A protease: 3

How did Cc1ccc(S(=O)(=O)NC(=O)C2(C)CCN2C(=O)CC2CCCC2)cc1 (stereo not drawn) do in these assays?
BoNT F protease: 1; Bead autofluor: 3551; Anthrax LF inh2: -9; BoNT A protease: 0

Source: PubChem BioAssay
